Assay results as given in the supplement of paper PMC6555819.

Tests used:
Assay in all cases: PBM binding z-score (relative to random genomic background probes); higher = stronger binding; sequences stand for … in GC…GCGATTGACAGCGTAGAATGAAGG
[1] = system: FXR:RXRa (NR concentration 270 nM, RXRa partner concentration 90 nM)
Method in brief: (§1)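 For binding z-scores, the reference was random background probes on custom Agilent 4×180K protein-binding microarrays. These arrays were incubated 1 h with ligand-free nuclear receptor dimers in PBS pH 7.4, 2% milk, 0.02% Triton X-100, 1 mM DTT, 0.2 mg/mL BSA and 0.4 mg/ml salmon testes DNA. Fluorescence was scanned after antibody detection of each partner (one per run) and regression-normalized.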

[2] = system: LXRa:RXRa (NR concentration 270 nM, RXRa partner concentration 90 nM)
Method in brief: as §1

[3] = system: LXRa homodimer (NR concentration 270 nM)
Method in brief: as §1

[4] = system: LXRb:RXRa (NR concentration 270 nM, RXRa partner concentration 90 nM)
Method in brief: as §1

[5] = system: LXRb homodimer (NR concentration 270 nM)
Method in brief: as §1

[6] = system: PPARa:RXRa (NR concentration 270 nM, RXRa partner concentration 90 nM)
Method in brief: as §1

[7] = system: PPARg:RXRa (NR concentration 180 nM, RXRa partner concentration 90 nM)
Method in brief: as §1

[8] = system: PPARg:RXRa 270nM:90nM, anti-RXR (NR concentration 270 nM, RXRa partner concentration 90 nM)
Method in brief: as §1

[9] = system: PPARg:RXRa 30nM:10nM, anti-RXR (NR concentration 30 nM, RXRa partner concentration 10 nM)
Method in brief: as §1

[10] = system: PPARg:RXRa 90nM:30nM, anti-RXR (NR concentration 90 nM, RXRa partner concentration 30 nM)
Method in brief: as §1

[11] = system: PPARg:RXRa DBDmut IVT, anti-RXR (DBD mutation: RXRa K156A/R161A, NR concentration 270 nM, RXRa partner concentration 90 nM)
Method in brief: as §1

[12] = system: PPARg:RXRa IVT, anti-PPARg (NR concentration 270 nM, RXRa partner concentration 90 nM)
Method in brief: as §1

[13] = system: PPARg DBDmut:RXRa IVT, anti-PPARg (DBD mutation: PPARg1 K132A/R137A, NR concentration 270 nM, RXRa partner concentration 90 nM)
Method in brief: as §1

[14] = system: PPARg DBDmut IVT, anti-PPARg (DBD mutation: PPARg1 K132A/R137A, NR concentration 270 nM)
Method in brief: as §1

[15] = system: PPARg homodimer (NR concentration 180 nM)
Method in brief: as §1

[16] = system: PXR:RXRa (NR concentration 270 nM, RXRa partner concentration 90 nM)
Method in brief: as §1

[17] = system: PXR homodimer (NR concentration 270 nM)
Method in brief: as §1

[18] = system: RARa:RXR (NR concentration 270 nM, RXRa partner concentration 90 nM)
Method in brief: as §1

[19] = system: RARa homodimer (NR concentration 270 nM)
Method in brief: as §1

[20] = system: RARb:RXRa (NR concentration 270 nM, RXRa partner concentration 90 nM)
Method in brief: as §1

CCGACCGGGGCAAAGGTTACCATACTCAGTACGA
PBM binding z-score [1]: 2.32 | PBM binding z-score [2]: 2.1 | PBM binding z-score [3]: 0.433 | PBM binding z-score [4]: 2.47 | PBM binding z-score [5]: -1.02 | PBM binding z-score [6]: 4.89 | PBM binding z-score [7]: 8.71 | PBM binding z-score [8]: 7.68 | PBM binding z-score [9]: 6.28 | PBM binding z-score [10]: 7.92 | PBM binding z-score [11]: 0.771 | PBM binding z-score [12]: 3.62 | PBM binding z-score [13]: -1.08 | PBM binding z-score [14]: -1.57 | PBM binding z-score [15]: 1.59 | PBM binding z-score [16]: 2.84 | PBM binding z-score [17]: -0.256 | PBM binding z-score [18]: 4.81 | PBM binding z-score [19]: -0.0897 | PBM binding z-score [20]: 2.66

TCTATTAGTTGAAGGCCAACCGACGAGTCCGTTT
PBM binding z-score [1]: 0.871 | PBM binding z-score [2]: 1.16 | PBM binding z-score [3]: 0.259 | PBM binding z-score [4]: 0.921 | PBM binding z-score [5]: 0.342 | PBM binding z-score [6]: 1.28 | PBM binding z-score [7]: 0.257 | PBM binding z-score [8]: 2.32 | PBM binding z-score [9]: 4.11 | PBM binding z-score [10]: 2.96 | PBM binding z-score [11]: 2.37 | PBM binding z-score [12]: 0.522 | PBM binding z-score [13]: 0.431 | PBM binding z-score [14]: 0.553 | PBM binding z-score [15]: 1.36 | PBM binding z-score [16]: 0.903 | PBM binding z-score [17]: 1.4 | PBM binding z-score [18]: 0.79 | PBM binding z-score [19]: 1.21 | PBM binding z-score [20]: 1.02

TCTGCTAGGTCAACGATTGTCAGCTAATCTGCTA
PBM binding z-score [1]: 2.81 | PBM binding z-score [2]: 1.94 | PBM binding z-score [3]: -0.0951 | PBM binding z-score [4]: 1.4 | PBM binding z-score [5]: -0.279 | PBM binding z-score [6]: 2.93 | PBM binding z-score [7]: 2.43 | PBM binding z-score [8]: 2.93 | PBM binding z-score [9]: 1.9 | PBM binding z-score [10]: 2.36 | PBM binding z-score [11]: 4.14 | PBM binding z-score [12]: 4.13 | PBM binding z-score [13]: 0.817 | PBM binding z-score [14]: 0.395 | PBM binding z-score [15]: 0.734 | PBM binding z-score [16]: 1.19 | PBM binding z-score [17]: -0.478 | PBM binding z-score [18]: 1.86 | PBM binding z-score [19]: -1.01 | PBM binding z-score [20]: 4.03
